Measurements reported in PubChem BioAssay AID1347416 (National Center for Advancing Translational Sciences (NCATS), 2020).
In all, about 4,100 compounds went through this assay and about 1,600 (39%) were called active. Another 25% or so got no clear call; they are omitted. The call rests on the fitted dose curve; in most records, active means well fitted inhibition curve with a large enough effect; inconclusive means small, poorly fitted or top-dose-only effect; inactive means no such curve, though single readings can be large or run the other way. The list shows a part of the results.

Experiment: qHTS Validation assay for Inhibitors of Plasmodium falciparum Dd2 growth in vitro; further: nearly all actives have a fitted effect of over 70% in size
Conditions: P. falciparum Dd2 in RBCs, SYBR Green growth, 72 h; series mostly up to 28.7 µM
Summary of the method: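 P. falciparum Dd2-infected red blood cells (2.5% hematocrit, 0.3% parasitemia) grown 72 h at 37 °C under 5% O2 with compounds in a titration, 29 uM to 0.5 nM final. Growth read as SYBR Green-1 fluorescence after ~16 h lysis; artesunate 300 nM as positive control.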
Potency means the concentration at half of the fitted maximal effect.

Potency, inactive:
O=C(C1CCC1)N1CCC2(CC1)CC(N(Cc1ccccc1)C1CC1)CCO2 (stereo not given)
Cc1nncn1C1CCN(S(=O)(=O)c2ccc(F)c(F)c2)CC1
CCCc1noc(-c2ccn3c(CNC(=O)c4cccc(Cl)c4)nnc3c2)n1
CCc1noc(-c2cccn3c(CNC(=O)c4cccc(F)c4)nnc23)n1
COc1cccc(S(=O)(=O)N2CCC3(CC2)C(OC)C(=O)N3c2cccc(F)c2)c1 (stereo not given)
CC(C)c1nc2oc3c(NCC4CCCO4)ncnc3c2c2c1CCC2 (stereo not given)
Cc1ccc(OCc2nc(C3CN(C(=O)c4ccc5nc[nH]c5c4)C3)no2)cc1
COc1ccc(-c2noc(-c3cccn3CC(=O)N(C)c3ccc(F)cc3)n2)cc1F
CCn1ncc(Cl)c1C(=O)Nc1ccncc1
COc1cccc(NC(=O)N[C@H]2[C@H](O)[C@@H](Oc3ccccc3)[C@@H]3OC[C@H]2O3)c1
CCn1cc(C(=O)N2CCN(c3ccccc3)CC2)c(=O)c2cc(S(=O)(=O)N(C)C3CCCCC3)ccc21
COc1ccc(CNC(=O)C2CCN(C(=O)c3cc4c(=O)[nH]c(C)cn4n3)CC2)cc1
CCN(CC)C(=O)C(C)[C@@H]1CC[C@@]2(C)CC[C@H](NC(=O)c3cnccn3)[C@@H](C)[C@@H]2[C@H]1O (stereo not given in full)
CC1CCC2(CC1)NC(=O)N(CC(=O)Nc1ccc(Cl)cc1)C2=O (stereo not given)
COc1ccc(C(=O)NCCn2ccn3nc(-c4cc(C)ccc4C)cc3c2=O)cc1OC
Cc1ccc(-n2nc3n(c2=O)CCN(C(=O)c2cccc(Cl)c2)C3)cc1
CN1CCc2c(sc3c2C(=O)NC(c2ccc(C(C)(C)C)cc2)N3)C1 (stereo not given)
CCOc1ccc2ncc3c(-c4ccccc4)nn(CC(=O)Nc4cccc(F)c4)c3c2c1
COc1ccccc1C(=O)N1CC(CNC(=O)C2CC2)C2(C1)CN(c1ccccc1)C2 (stereo not given)
COc1ccc(-c2noc(-c3cccn3CC(=O)Nc3cc(C)ccc3C)n2)cc1F
CCC1Oc2ccc(NC(=O)COC)cc2CN(Cc2ccc(F)cc2)C1=O (stereo not given)
CCc1noc(-c2ccn3c(CNC(=O)Cc4ccccc4OC)nnc3c2)n1
COc1ccc(-c2ccc3nnc(CNC(=O)Cc4cccc(F)c4)n3n2)cc1
O=C(Cn1ccn2nc(-c3ccc(F)cc3)c(CO)c2c1=O)Nc1ccc(Cl)cc1F
Cc1cccc(CNC(=O)c2cc3c(N4CCSCC4)nc(C)cn3n2)c1
CN1CCN(c2cc(=O)c3ccnc(-c4cn[nH]c4)c3o2)CC1
O=C(Nc1cccc(F)c1)N1CCC(Oc2ncccc2C(=O)N2CCCCC2)C1 (stereo not given)
CCN1c2cc(C(=O)Nc3cc(C)cc(C)c3)ccc2C(=O)N2CCCC21 (stereo not given)
COc1ccc(CNC[C@H]2COCc3nc4cc(C(F)(F)F)ccc4n32)cn1
CN1CCN(c2cc(=O)c3ccnc(N4CCOCC4)c3o2)CC1
CN(C1CCCCC1)S(=O)(=O)c1ccc2c(c1)c(=O)c(C(=O)N1CCN(c3ccccc3F)CC1)cn2C
CC(C)[C@@H]1CN(C(=O)CCn2ccc(=O)[nH]c2=O)C[C@H]1NS(C)(=O)=O

Potency, active:
CN(C)CCNC(=O)c1nc2nc(-c3ccccc3)c(-c3cccc(F)c3)cc2n1C 19.3 µM
Cc1nn(-c2ccc(C(C)C)cc2)c(C)c1[C@@H]1C=C[C@@H](NCc2ccccc2)C1 21.7 µM
COc1ccc(C2c3[nH]c4ccccc4c3C[C@H]3C(=O)N(C4CCN(Cc5ccccc5)CC4)CC(=O)N23)cc1OC (stereo not given in full) 2.99 µM
CC1=C[C@@H](CN2CCC[C@H]2CO)[C@H](C(C)C)C[C@H]1Cc1nnc(-c2ccc(N(C)C)cc2)o1 13.3 µM
COc1cc(C)ccc1OCCSc1nc2ccc(NC(=O)c3cccs3)cc2s1 13.3 µM
O=C1C2=C(Nc3ccccc3SC2c2ccco2)c2ccccc21 (stereo not given) 4.73 µM
CC(Sc1nc2ccccc2c(=O)n1C)C(=O)N(C)C1CCCCC1 (stereo not given) 5.31 µM
CCOC(=O)C1CCN(C(=O)c2c(C)oc3c2C(=O)c2ccccc2C3=O)CC1 0.531 µM
CCn1cc(CN2CC(Oc3ccc(-c4noc(-c5ccncc5)n4)cc3)C2)cn1 13.3 µM
Cc1nc(-c2ccc(F)cc2)n(CC(=O)Nc2cccc(Cl)c2)c(=O)c1CCO 15 µM
COC[C@H]1CCCN1[C@@H]1[C@H](O)[C@H](CO)O[C@@H]1CN(Cc1cccc(Cl)c1)Cc1cccc(Cl)c1 10.6 µM
N#Cc1nc(Nc2cc(F)cc(F)c2)c2ncn(CC(F)F)c2n1 4.73 µM
COc1ccc2[nH]c(C)c(CCN(Cc3cccs3)C(=S)Nc3ccccc3)c2c1 2.66 µM
CC(=O)Nc1ccc(Nc2cc(C)nc(Nc3ccc(NC(C)=O)cc3)n2)cc1 3.35 µM
CCn1c(/C=C/c2cc(Br)ccc2O)nc2ccccc2c1=O 4.22 µM
O=c1[nH]c(N2CCOCC2)nc2c1CCN(Cc1ccc(Cl)cc1F)CC2 3.35 µM
CCOC(=O)C1CCN(C(=O)c2cc3c(n2C)CCN(Cc2ccccc2)C3)CC1 10.6 µM
Cc1nn2c(c1-c1ccccc1C(C)C)N(CCC(C)C)CCC2 2.17 µM
O=C(Nc1ccsc1C(=O)NC1CCCCC1)c1ccc(F)cc1 6.68 µM
COc1ccc(S(=O)(=O)Nc2ccc(C)n(CC(=O)Nc3ccccc3)c2=O)cc1 2.66 µM
O=c1cc(-c2ccccc2)[nH]c2ccc(F)cc12 5.96 µM
Oc1c(C(Nc2nccs2)c2ccc(C(F)(F)F)cc2)ccc2cccnc12 (stereo not given) 5.31 µM
O=C(CC(c1ccc(F)cc1)c1cn(Cc2ccccc2)c2ccc([N+](=O)[O-])cc12)N1CCOCC1 (stereo not given) 9.44 µM
OC(CN1CCN(c2ccccn2)CC1)Cn1c2ccc(Cl)cc2c2cc(Cl)ccc21 (stereo not given) 2.99 µM
CCN1CCN(Cc2ccc(NC(=O)c3cc(NC(=O)c4cc(-c5ccc(OC)cc5)n[nH]4)cc(OC)c3)cc2C(F)(F)F)CC1 0.168 µM
CCc1cccc(-n2c(=O)c3cccnc3n2CC(=O)Nc2ccc(F)c(C)c2)c1 2.66 µM
CN(C)CCCNc1ccc(-c2cc(Nc3cccc(Cl)c3)ncn2)cn1 9.44 µM
COc1cccc(NC(=O)c2ccc(-c3nnc4ccc(NC(=O)C5CCC5)cn34)cc2)c1 3.76 µM
